# Several values for one entry are separate records, joined by “and”; a condition that tells them apart may be missing. Identical values can stand only once. In all, about 5,500 compounds went through this assay and about 2,000 (36%) were called active. Roughly 18% stayed inconclusive and do not appear here. The list shows a part of the results. A number with no mark means an inactive call. Rule as the data show it: active = normalized growth mostly below about 0.91 (no sharp cut-off); inconclusive = no clear call, values can overlap the other calls; inactive = mostly above about 0.92.
# Experiment: chemical genetic growth profiling, strain panel (AID 1159580);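 also: tested at 20 µM; growth read once vehicle control cultures reached saturation at 30 °C; 1 = growth at the plate median or of vehicle wells; lower values mean less growth of the strain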
# Conditions: S. cerevisiae deletion strains, growth OD
smiles,measurement,setting,value
Nc1nc(N)c2nc(CNc3ccc(C(=O)NC(CCC(=O)O)C(=O)O)cc3)cnc2n1 (stereo not given),normalized growth,"locus YAL013W, strain DEP1, hits give low values",1.03
same,normalized growth,"locus YAL021C, strain ccr4, hits give low values",0.925
same,normalized growth,"locus YAL026C, strain drs2, hits give low values",0.991
same,normalized growth,"locus YAL030W, strain snc1, hits give low values",0.989
same,normalized growth,"locus YAL040C, strain CLN3, hits give low values",0.994
same,normalized growth,"locus YBL061C, strain skt5, hits give low values",1
same,normalized growth,"locus YBR009C, strain hhf1, hits give low values",0.991
same,normalized growth,"locus YBR021W, strain FUR4, hits give low values",1.2 [resistant] (active)
same,normalized growth,"locus YBR023C, strain chs3, hits give low values",0.995
same,normalized growth,"locus YBR171W, strain sec66, hits give low values",1.01
same,normalized growth,"locus YBR229C, strain ROT2, hits give low values",1
same,normalized growth,"locus YBR231C, strain swc5, hits give low values",1.01
same,normalized growth,"locus YBR279W, strain paf1, hits give low values",1
same,normalized growth,"locus YCL011C, strain gbp2, hits give low values",0.983
same,normalized growth,"locus YCL016C, strain dcc1, hits give low values",0.975
same,normalized growth,"locus YCL029C, strain bik1, hits give low values",0.977
same,normalized growth,"locus YCL069W, strain vba3, hits give low values",0.996
same,normalized growth,"locus YCR088W, strain abp1, hits give low values",0.996
same,normalized growth,"locus YDL005C, strain med2, hits give low values",0.996
same,normalized growth,"locus YDL035C, strain GPR1, hits give low values",1.03
same,normalized growth,"locus YDL040C, strain nat1, hits give low values",1
same,normalized growth,"locus YDL074C, strain BRE1, hits give low values",0.993
same,normalized growth,"locus YDL101C, strain DUN1, hits give low values",0.996
same,normalized growth,"locus YDL134C, strain PPH21, hits give low values",1.02
same,normalized growth,"locus YDL185W, strain tfp1, hits give low values",0.961
same,normalized growth,"locus YDL192W, strain arf1, hits give low values",1
same,normalized growth,"locus YDR001C, strain nth1, hits give low values",0.987
same,normalized growth,"locus YDR069C, strain doa4, hits give low values",0.985
same,normalized growth,"locus YDR101C, strain arx1, hits give low values",0.982
same,normalized growth,"locus YDR137W, strain rgp1, hits give low values",0.985
same,normalized growth,"locus YDR150W, strain NUM1, hits give low values",1
same,normalized growth,"locus YDR159W, strain sac3, hits give low values",1.05
same,normalized growth,"locus YDR162C, strain NBP2, hits give low values",0.993
same,normalized growth,"locus YDR195W, strain ref2",0.961
same,normalized growth,"locus YDR297W, strain sur2, hits give low values",1
same,normalized growth,"locus YDR318W, strain mcm21, hits give low values",1
same,normalized growth,"locus YDR334W, strain swr1, hits give low values",0.985
same,normalized growth,"locus YDR335W, strain msn5, hits give low values",0.977
same,normalized growth,"locus YDR363W, strain ESC2, hits give low values",1
same,normalized growth,"locus YDR388W, hits give low values",0.994
same,normalized growth,"locus YDR392W, strain spt3, hits give low values",0.94
same,normalized growth,"locus YDR502C, strain sam2, hits give low values",1
same,normalized growth,"locus YEL003W, strain gim4, hits give low values",1
same,normalized growth,"locus YEL037C, strain rad23, hits give low values",0.989
same,normalized growth,"locus YEL061C, strain CIN8 (second series), hits give low values",0.996
same,normalized growth,"locus YEL061C, strain CIN8, hits give low values",0.994
same,normalized growth,"locus YER002W, strain NOP16, hits give low values",0.993
same,normalized growth,"locus YER015W, strain faa2, hits give low values",0.994
same,normalized growth,"locus YER016W, strain bim1, hits give low values",0.998
same,normalized growth,"locus YER110C, hits give low values",0.981
same,normalized growth,"locus YER111C, strain swi4, hits give low values",0.995
same,normalized growth,"locus YER155C, strain BEM2 (second series), hits give low values",1.05
same,normalized growth,"locus YER155C, strain BEM2, hits give low values",0.987
same,normalized growth,"locus YER167W, strain BCK2, hits give low values",1
same,normalized growth,"locus YFR010W, strain ubp6, hits give low values",0.982
same,normalized growth,"locus YGL078C, strain dbp3, hits give low values",0.999
same,normalized growth,"locus YGL086W, strain mad1, hits give low values",0.994
same,normalized growth,"locus YGL167C, strain pmr1, hits give low values",0.974
same,normalized growth,"locus YGL173C, strain kem1, hits give low values",1.01
same,normalized growth,"locus YGL227W, strain vid30, hits give low values",1
same,normalized growth,"locus YGL240W, strain doc1, hits give low values",1.03
same,normalized growth,"locus YGL248W, strain PDE1, hits give low values",1
same,normalized growth,"locus YGL253W, strain hxk2, hits give low values",1.01
same,normalized growth,"locus YGR078C, strain PAC10, hits give low values",1.02 and 0.965
same,normalized growth,"locus YGR135W, strain pre9, hits give low values",0.998
same,normalized growth,"locus YGR252W, strain gcn5, hits give low values",1.14
same,normalized growth,"locus YHR013C, strain ard1, hits give low values",0.971
same,normalized growth,"locus YHR027C, strain rpn1, hits give low values",0.982
same,normalized growth,"locus YHR030C, strain SLT2, hits give low values",0.99
same,normalized growth,"locus YHR079C, strain IRE1 (second series), hits give low values",0.978
same,normalized growth,"locus YHR094C, strain hxt1, hits give low values",0.991
same,normalized growth,"locus YHR129C, strain ARP1, hits give low values",1
same,normalized growth,"locus YHR142W, strain chs7, hits give low values",0.965
same,normalized growth,"locus YHR200W, strain rpn10, hits give low values",0.992
same,normalized growth,"locus YIL066C, strain RNR3, hits give low values",1
same,normalized growth,"locus YIL073C, strain SPO22, hits give low values",0.946
same,normalized growth,"locus YIL125W, strain kgd1, hits give low values",0.993
same,normalized growth,"locus YIR030C, strain dcg1, hits give low values",0.988
same,normalized growth,"locus YJL092W, strain hpr5, hits give low values",0.983
same,normalized growth,"locus YJL095W, strain BCK1 (second series), hits give low values",0.985
same,normalized growth,"locus YJL095W, strain BCK1, hits give low values",0.984
same,normalized growth,"locus YJL115W, strain asf1, hits give low values",0.962
same,normalized growth,"locus YJL129C, strain trk1, hits give low values",0.998
same,normalized growth,"locus YJL134W, strain LCB3, hits give low values",0.988
same,normalized growth,"locus YJL154C, strain vps35, hits give low values",0.99
same,normalized growth,"locus YJL164C, strain tpk1, hits give low values",0.964
same,normalized growth,"locus YJL166W, strain qcr8, hits give low values",1.02
same,normalized growth,"locus YJL168C, strain set2, hits give low values",0.998
same,normalized growth,"locus YJL187C, strain SWE1 (second series), hits give low values",0.992
same,normalized growth,"locus YJR043C, strain POL32, hits give low values",1.04

# Reference: PubChem BioAssay AID1159580 (chemical genetic matrix, 2015)
